Measured values reported in the supplement of paper PMC3334620.
Over roughly 33,000 sequences, “E-score (-0.5 to 0.5)” has its median near -0.056; the highest 2% begin near 0.38. The full list was thinned out, with the highest values kept by preference.

Target: Stb4 (UniProt P50104)
Test: PBM E-score (8-mer binding enrichment) (E-score (-0.5 to 0.5)); higher = stronger / more preferred TF binding
Settings: protein concentration: 200 nM; construct: GST-DNA-binding domain
Description: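 Universal 'all 10-mer' protein binding microarrays (Agilent AMADID 015681) probed with GST-tagged S. cerevisiae TFs (full-length or DBD) made by in vitro transcription/translation (PURExpress), about 100-200 nM. Bound TF was detected with fluorescent anti-GST. Each ungapped 8-mer (which stands for itself and its reverse complement) is scored by the PBM enrichment score (E-score), a modified Wilcoxon-Mann-Whitney statistic from -0.5 to +0.5, computed with the Universal PBM Analysis Suite. Scale: above 0.35 generally sequence-specific binding.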

Sequence of UniProt P50104 (P50104 whole entry): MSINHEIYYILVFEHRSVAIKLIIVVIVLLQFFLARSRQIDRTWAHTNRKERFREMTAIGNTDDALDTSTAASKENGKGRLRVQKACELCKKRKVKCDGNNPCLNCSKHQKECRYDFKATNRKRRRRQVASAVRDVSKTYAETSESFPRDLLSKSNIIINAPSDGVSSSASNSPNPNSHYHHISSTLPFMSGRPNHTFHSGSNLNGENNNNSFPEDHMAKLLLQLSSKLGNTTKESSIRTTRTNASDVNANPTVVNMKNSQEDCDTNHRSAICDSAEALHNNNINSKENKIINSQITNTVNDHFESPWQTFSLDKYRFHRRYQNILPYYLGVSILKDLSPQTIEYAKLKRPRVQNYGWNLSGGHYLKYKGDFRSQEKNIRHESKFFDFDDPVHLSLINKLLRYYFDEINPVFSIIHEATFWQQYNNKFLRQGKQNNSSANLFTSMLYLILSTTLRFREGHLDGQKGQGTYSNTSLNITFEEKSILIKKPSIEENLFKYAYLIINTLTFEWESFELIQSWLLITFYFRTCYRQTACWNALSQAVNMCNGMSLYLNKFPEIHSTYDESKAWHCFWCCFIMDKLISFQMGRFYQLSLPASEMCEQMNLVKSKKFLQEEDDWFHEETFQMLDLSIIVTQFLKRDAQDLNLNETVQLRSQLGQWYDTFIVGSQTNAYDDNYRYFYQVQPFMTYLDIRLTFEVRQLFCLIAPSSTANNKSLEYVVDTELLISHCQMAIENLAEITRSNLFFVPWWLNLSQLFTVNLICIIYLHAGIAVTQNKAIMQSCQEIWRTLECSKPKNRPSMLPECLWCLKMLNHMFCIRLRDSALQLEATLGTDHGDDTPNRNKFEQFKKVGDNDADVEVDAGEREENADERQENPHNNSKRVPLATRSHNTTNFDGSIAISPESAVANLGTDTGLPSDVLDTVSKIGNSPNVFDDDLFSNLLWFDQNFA

| Sequence | PBM E-score |
| --- | --- |
| CCCTTCGG | 0.401 |
| ACTTTCGG | 0.416 |
| TAATCCGA | 0.39 |
| AATCGAAT | 0.00368 |
| ACTCGGAT | 0.467 |
| CGATCCGA | 0.475 |
| ACGAGGGC | -0.0578 |
| CTTCGGGC | 0.291 |
| GGGGTATA | 0.06 |
| ATACCGAG | 0.377 |
| AAATGCGC | -0.041 |
| TCGCGGAA | 0.315 |
| ACCAAGGA | 0.00373 |
| GCGGAACC | 0.284 |
| CTCCGCGC | 0.168 |
| ACCCGATC | 0.333 |
| GCTTTCAA | -0.0547 |
| GTACGGAA | 0.323 |
| ACCGAGCT | 0.365 |
| GCCATGGC | -0.361 |
| GAAACAGA | -0.0644 |
| AAGCGGCA | 0.133 |
| CTAACCGC | 0.0169 |
| CAGCCGAA | 0.392 |
| CCGAAAGA | 0.388 |

| Sequence | PBM E-score |
| --- | --- |
| AATCCTTA | -0.0563 |
| GCGAGAAC | -0.021 |
| ACTTGCGC | -0.0787 |
| CGAAATGC | 0.124 |
| TTCGGAAA | 0.474 |
| GACTCAGC | -0.191 |
| CGGACAGA | 0.129 |
| AGGAAGTC | -0.19 |
| GAATCGGA | 0.38 |
| GTCTCGTA | -0.115 |
| GGATCATA | 0.228 |
| CTTCGTCA | -0.177 |
| CCGACCTA | 0.296 |
| AGGATAAG | -0.0142 |
| ACGCCGTA | -0.208 |
| CTATCTAC | -0.0208 |
| CCGCCGAG | 0.394 |
| GTCAGGAC | -0.21 |
| ATTCCGAC | 0.416 |
| ACCTACGA | -0.199 |
| GACCTGCC | 0.0159 |
| CTATCCCA | -0.135 |
| CGGAGGAG | 0.209 |
| GCGCCGAC | 0.195 |
| CTTTCCGA | 0.463 |

| Sequence | PBM E-score |
| --- | --- |
| GCCAAAGC | -0.121 |
| AAAAATCG | 0.0452 |
| CAGCCGAC | 0.311 |
| CACTGCCA | -0.176 |
| GGGATATA | 0.168 |
| CCGAACAG | 0.4 |
| CTCGACAC | -0.144 |
| ACGGATTA | 0.145 |
| CCCGAATC | 0.397 |
| ACTTTCCG | 0.383 |
| CGTTCGTA | -0.0524 |
| AAAGTGAC | -0.123 |
| GTTCTATA | -0.173 |
| ACATATCT | -0.0348 |
| AAGCCGAC | 0.26 |
| ATTGACGA | -0.138 |
| ATTTTCGA | -0.256 |
| CTGAGAGC | -0.138 |
| CCCTTCGA | -0.0805 |
| CGGAACAA | 0.444 |
| AGGTTGGC | -0.205 |
| GGAGCCGA | 0.379 |
| GTTGCCAA | -0.164 |
| ATATCTGA | -0.0996 |
| CAGCTCGC | -0.13 |

| Sequence | PBM E-score |
| --- | --- |
| AATCCGCC | 0.218 |
| ACCGCTTG | -0.0825 |
| AATCGGTA | 0.205 |
| ATTATGGA | -0.154 |
| ACCCGAAC | 0.463 |
| CACGAGAG | -0.136 |
| CTAGATAC | 0.0146 |
| ACGTTTTC | 0.0722 |
| TACGAGAA | -0.113 |
| AACTCGTG | 0.0628 |
| ATCTTCCA | -0.137 |
| CTATTGCA | -0.0693 |
| ATCACAAA | -0.149 |
| AGTTTCGA | -0.131 |
| CCGGCAGA | 0.286 |
| GTTCCGTA | 0.314 |
| CACGGGTA | 0.333 |
| CGTCTCAG | -0.235 |
| CCTGGCGA | -0.204 |
| AATCGGAT | 0.424 |
| CGGATGAG | 0.369 |
| CAACCACC | 0.0572 |
| CAAAGCAA | -0.0355 |
| CCCTCGTA | -0.114 |
| ACACTGCG | 0.00398 |

| Sequence | PBM E-score |
| --- | --- |
| ACATCCGG | 0.447 |
| ACCGAAGC | 0.287 |
| GACTCGGA | 0.451 |
| ACCCGACC | 0.382 |
| TTCCCAAA | -0.234 |
| GAACGTCA | -0.175 |
| GCTCCCGA | 0.41 |
| CCAAAGTA | 0.0417 |
| CATCCGAA | 0.476 |
| GGGAAGGA | 0.0823 |
| GGAGGAAC | -0.0445 |
| AGCTCGTG | 0.0631 |
| AACTTCGT | -0.177 |
| CAGGCACA | -0.178 |
| ACACGAGT | -0.0741 |
| ATTTTCCC | 0.0682 |
| CATATCCC | 0.0584 |
| CGGGCCGC | 0.309 |
| CGCTTCCC | 0.188 |
| CCGGTATA | 0.214 |
| GGTTTTTA | -0.0968 |
| CTAATCGA | -0.105 |
| AGTTCCTA | 0.00074 |
| CGTTACTC | -0.0977 |
| ACCCCGAC | 0.248 |

| Sequence | PBM E-score |
| --- | --- |
| CCCGGATA | 0.429 |
| CGAGCAGC | 0.15 |
| GTACTGTA | -0.171 |
| TCTAGAGA | -0.256 |
| CTTCCGAC | 0.457 |
| AACACCCC | 0.0426 |
| ACCTCGTG | -0.0555 |
| AATTCGTA | 0.0882 |
| ATCGGAGG | 0.199 |
| AGGAATCA | -0.00647 |
| AGGGATGG | -0.174 |
| TCGGATAA | 0.487 |
| CGTTCCTA | -0.00632 |
| ATACGGGA | 0.237 |
| GATCCAAC | 0.104 |
| GGCGGAAC | 0.356 |
| GAGCCTGC | -0.0113 |
| TAAGCCGA | 0.392 |
| CTTCCAAA | -0.174 |
| CGCGAAGA | 0.112 |
| ATCCGGAC | 0.336 |
| GCGAATCC | -0.0095 |
| GCATCGGA | 0.359 |
| GACCGAGA | 0.339 |
| CCGAACGC | 0.415 |

| Sequence | PBM E-score |
| --- | --- |
| ATCCTAGG | -0.0251 |
| GGCGAACC | -0.0255 |
| GTGTCGGA | 0.395 |
| CTCGGGGA | 0.349 |
| CTTCCGTA | 0.379 |
| ATCCTCTG | -0.208 |
| ATCGGGAA | 0.412 |
| ATATCCGC | 0.389 |
| AGAGGTTC | 0.0565 |
| CTCCTGGC | -0.113 |
| ATATTCCA | 0.0331 |
| ACTGCCGA | 0.407 |
| CCGAGGAA | 0.387 |
| CTCAAACC | -0.0373 |
| AGACTATG | -0.17 |
| CGGATCTC | 0.3 |
| CCGGATCA | 0.383 |
| CAAAATAC | -0.00837 |
| CCGGTTAA | 0.334 |
| CATGGGCG | -0.0118 |
| GCTTCCTA | -0.0701 |
| TCGCCGAA | 0.32 |
